Values without a mark were called inactive. The rule behind the calls is not given here.
B1: design_613_5efed0bc-64ba-423b-b3f9-a246574e49bb_1210_dldesign_0_cycle1_af2pred (protein)
chain: AEKIEKLTKALELLLEALKHKDDIELARELAKKAAELLKEAGAEEAAKYAEAAAKATDKEEMTELLNKAAGKAAKAIIDAQKAAA
B2: design_613_5efed0bc-64ba-423b-b3f9-a246574e49bb_1285_dldesign_0_cycle1_af2pred (protein)
chain: GLKEELLKEVRKVKKEAEKNAKDLEKLNEYLAKALDIAKKAQEAGDKETIAEATKVANLAAKLALEVAKA
B3: design_614_ef6b398b-10cb-4a07-8087-96dafb4f9c83_741_dldesign_0_cycle1_af2pred (protein)
chain: SELIERAKNLLEAAKVFLTAAQSALAAGQKATAATLAQQAIKYATEAAKLAKEAGDEKLAEEAKKVKEQAEKVLKQAQ
B4: design_614_ef6b398b-10cb-4a07-8087-96dafb4f9c83_520_dldesign_0_cycle1_af2pred (protein)
chain: AEGKALFEATKKEMEELREKGKAGTPELAKEQAAKILSLGLRTQGVLQTLGHTAEGDAALEYAKEVAEKAREWAKK
B5: design_613_5efed0bc-64ba-423b-b3f9-a246574e49bb_1441_dldesign_0_cycle1_af2pred (protein)
chain: SEAERLAEEARRVILSGTAEEGAAAAVAAARKALEAGNLEGANLVLYESALAFGEAQRRGTPEDRAILNRGLAEVSRITLELARAA
B6: design_613_5efed0bc-64ba-423b-b3f9-a246574e49bb_1611_dldesign_0_cycle1_af2pred (protein)
chain: DAAAKAKAKEAEAKGKELIAKAKAAAEAGDYDAANAYLQQAIKLGMEMASSGASQAEVDVGAKIVSAVVEAMEYMSAQRRARR
B7: design_613_5efed0bc-64ba-423b-b3f9-a246574e49bb_1183_dldesign_0_cycle1_af2pred (protein)
chain: AEAQKLLEEARKLKEKAFALSPLQVGESLRYASELRKLAEKAAEADPSLAPEAKALAEETSAHVAAKARAGIAAQAA
B8: design_613_5efed0bc-64ba-423b-b3f9-a246574e49bb_898_dldesign_0_cycle1_af2pred (protein)
chain: GEEEERLRREGERIVEEARRLAEEAVAAIKAAAPDVAKATAILIDYLKRIDELVKRAAPYPEAAAEVAELGNRASAQGIRYIMAAA
B9: design_614_ef6b398b-10cb-4a07-8087-96dafb4f9c83_13_dldesign_0_cycle1_af2pred (protein)
chain: SEAEKQAIEIAIAAVLKAGELAGVPEEAKKVAEKIKKSNAGAALAIASAFLNRAAAAAEAAGDAATAAAIRALRTATTAKILALLRG
B10: design_613_5efed0bc-64ba-423b-b3f9-a246574e49bb_2086_dldesign_0_cycle1_af2pred (protein)
chain: AEDERRVASMRELAAQLVAIAEANAANPAALAIVRASALAAGRSFAAAASPEAAAEILAIAAATAARIAAIAAAAAAAA
B11: design_613_5efed0bc-64ba-423b-b3f9-a246574e49bb_1690_dldesign_0_cycle1_af2pred (protein)
chain: AAALEVGRRTLAALERTAEAAIAAARATTPEEAAREMGRARAAAEQARLIGEGVPELAPRAEALAERVAAAAAALEAA
B12: design_614_ef6b398b-10cb-4a07-8087-96dafb4f9c83_591_dldesign_0_cycle1_af2pred (protein)
chain: MTPEEAARAALRSARAALESLKLAVEQGGTLEDVLALGAVAKQSAQAAVELGKQAPEIYEEVKKEAEKIKKEVEKAVAKAKA
B13: design_613_5efed0bc-64ba-423b-b3f9-a246574e49bb_1256_dldesign_0_cycle1_af2pred (protein)
chain: DKAVTSAILRKSLAHARRQLAAATTAEEAEAVAQTAQVLADAAKAAGDAATAAEAAALAAEARAKAAALRAAEEAAA
B14: design_613_5efed0bc-64ba-423b-b3f9-a246574e49bb_1212_dldesign_0_cycle1_af2pred (protein)
chain: SPVEVALAAAKATVKSAEKANVESAEKLAEVAKDLAEYAAKLGGEEAKKEAEKIKKEAEEAVKKQKERAAAA
B15: design_613_5efed0bc-64ba-423b-b3f9-a246574e49bb_2052_dldesign_0_cycle1_af2pred (protein)
chain: GGAAAIALAEAVARQAERQAEEAIAIAPERAPEIEELLERARELAKQAVALAKAGDLGAATEHVVKALELVGEIGRIAREAAAA
B16: design_613_5efed0bc-64ba-423b-b3f9-a246574e49bb_2281_dldesign_0_cycle1_af2pred (protein)
chain: AAAELIAKAKEYQAKALEYVKLAKEAEAAAKAATPEEGAKLNAKADFFNAMALVYAQRAAALLAQVDPALAKAALEKVQKAIA
B17: design_614_ef6b398b-10cb-4a07-8087-96dafb4f9c83_652_dldesign_0_cycle1_af2pred (protein)
chain: GAAEEAKKWAKKAEEALKAAQKAADAAGKTPTLQQYVDNAKRAAEKAKETSKDPSKVEQTKGWAKMAELWAQAAKQQAAAVAAA
B18: design_613_5efed0bc-64ba-423b-b3f9-a246574e49bb_1387_dldesign_0_cycle1_af2pred (protein)
chain: AAAAAQAGQLAVQAAQGMIKKAKEILKRMPEVDPEKALASAKGVTDVAQALADQAIASPATAAQGKALKAEAKAVLAEAEKAAA
B19: design_613_5efed0bc-64ba-423b-b3f9-a246574e49bb_1763_dldesign_0_cycle1_af2pred (protein)
chain: LQELIENGETLEALGKSAAAAGFNATAKRLYQDAAEQYKKAAEKAKELGDEELAKEYEAKAKEAEAKAKEY
B20: design_614_ef6b398b-10cb-4a07-8087-96dafb4f9c83_786_dldesign_0_cycle1_af2pred (protein)
chain: STEQAAQIALNTAKANYKAAKAAAAAGDLAQAEANVKNLKLLTEAAKYYDPEAGKEVEKYYKEAKEAVEKAKAA
B21: design_613_5efed0bc-64ba-423b-b3f9-a246574e49bb_1341_dldesign_0_cycle1_af2pred (protein)
chain: AVAAAGAKGLAAAAKSVAEATIRLAEQVAKEDPSKAEQAKAIAEQAKAAAAAAAKAAEAGDTAAAQAQFQKLVALYQQVLDLAK
B22: design_613_5efed0bc-64ba-423b-b3f9-a246574e49bb_1032_dldesign_0_cycle1_af2pred (protein)
chain: AQAKADELEALGKEAEKKAKEAKNPEAAALYKGAAELMNAMAEAARQTPEFADQLYRMGKASYEALKTEAEKKEAAYKEKE
B23: design_614_ef6b398b-10cb-4a07-8087-96dafb4f9c83_149_dldesign_0_cycle1_af2pred (protein)
chain: MEEAEKYLKKAEEIVEKAKEEALKYAKEGDIGAAVETLAKALKEARKLYEKAGKAGDPEEAEKKAKEAEERINQAMAEAARTALEVAN
B24: design_614_ef6b398b-10cb-4a07-8087-96dafb4f9c83_88_dldesign_0_cycle1_af2pred (protein)
chain: GAALEEALRARAEAARRAMVAVSQAYQLDPALGNEYLARLSEAIAAAEKVLAEGKAKTPEAAAKAVKAAAEEIAALAEEIAAAVEALK
B25: design_613_5efed0bc-64ba-423b-b3f9-a246574e49bb_1354_dldesign_0_cycle1_af2pred (protein)
chain: GEALKEALRQKALEAANKALALTSQLWTKDPARAQPAIALIIQGLETGDPKYFFEAAEKVAADPEAAGAAKAAGEYMEKANKL
B26: design_613_5efed0bc-64ba-423b-b3f9-a246574e49bb_2419_dldesign_0_cycle1_af2pred (protein)
chain: ALGQQLVQQAKEKGKELLEIAKKGTAADAGEAAVELARFTSETARQLEQAGLPAAAQQVLAIGQKTLKEISAIGIAKITA
B27: design_613_5efed0bc-64ba-423b-b3f9-a246574e49bb_1796_dldesign_0_cycle1_af2pred (protein)
chain: SAANIAAAKAYANMAATLAKQAGNEEAAKKAKEAAKVAADKEKATKLLKEAEELLKKEPAEKAPYTNKALEFIKLAKEALSKL
B28: design_613_5efed0bc-64ba-423b-b3f9-a246574e49bb_2155_dldesign_0_cycle1_af2pred (protein)
chain: AAAQAAAVATAAGQALLKQGKKLFEEGKKSGDKKLLEEAAKNFELAATMYAQASAAAGGAADANKKEAEAKLEEAKAAI
B29: design_613_5efed0bc-64ba-423b-b3f9-a246574e49bb_992_dldesign_0_cycle1_af2pred (protein)
chain: GERVEELRALVEEAARVSPELAALAQEALRLYLRGLALSANPATAARGEAAFAESERLAAEARARLAERLAAAAA
B30: design_613_5efed0bc-64ba-423b-b3f9-a246574e49bb_896_dldesign_0_cycle1_af2pred (protein)
chain: AQAEAARQAAVDALAKSGEAAVKAMKEDPERASKRASGAIANLRLLGDEETAEKVAKKLLEEAKKLGEEAYEIAKKEVEKAKENVEA
B31: design_613_5efed0bc-64ba-423b-b3f9-a246574e49bb_418_dldesign_0_cycle1_af2pred (protein)
chain: AGAEAAAHLNAAFASLSKGLISTDPAEAQKYFDEAKAHLDKARALAAKDPAVAAEVQAAVDKITDLLEGGKAAR
B32: design_613_5efed0bc-64ba-423b-b3f9-a246574e49bb_1837_dldesign_0_cycle1_af2pred (protein)
chain: MTPREKAIAAINAATALAAAAVPAYADTFADLAGIVLTALEAGTGPTAVRVVGQAVVNVLRGAGATAAADAVAALYDEALEAAKAAA
B33: design_613_5efed0bc-64ba-423b-b3f9-a246574e49bb_2054_dldesign_0_cycle1_af2pred (protein)
chain: FERAARAVEAVIELLRLLAEGNPATAAELRARAEELEAELAKARELAEKEGPEAGKARAEAIAAEGRRLLAEASRTAV
B34: design_613_5efed0bc-64ba-423b-b3f9-a246574e49bb_1343_dldesign_0_cycle1_af2pred (protein)
chain: LAEAAERTARAIERNALEAIKTLSPEEAKRAAELAVTMLEGLAIAAPEAAPVARGLAERVRAAEREYTSKKLAE
B35: design_613_5efed0bc-64ba-423b-b3f9-a246574e49bb_1398_dldesign_0_cycle1_af2pred (protein)
chain: MEEVKEEMEKLLEKVKKAVAEDVGKGGEVLVEFVKKGAELAANSTPEAAAYARKKMKEAINIVLEATLAA
B36: design_614_ef6b398b-10cb-4a07-8087-96dafb4f9c83_4_dldesign_0_cycle1_af2pred (protein)
chain: AAGDEAANAAIALGQVLGPEVAEETTKAVEYMKSGSEKEKAKEYAEKAVELAEKVGPNSAASLKAILEKAEKLFS
B37: design_613_5efed0bc-64ba-423b-b3f9-a246574e49bb_1180_dldesign_0_cycle1_af2pred (protein)
chain: AEAEEKKRRAEAHVQAAEVYITAARSAMEAGLTDAALAHAKRAIEHAQKAIELGEPRGKELLAEAEAVLKEVKA
B38: design_613_5efed0bc-64ba-423b-b3f9-a246574e49bb_1308_dldesign_0_cycle1_af2pred (protein)
chain: AAAEKAKEAAKKAEELAKYAEEHKEELTPEELRKIGYELVKQGNTLLQAGGAAQAAAQKAFGYAAEVAELIRE

Molecular target: CD276, Q5ZPR3
Sequence (Q5ZPR3 whole entry): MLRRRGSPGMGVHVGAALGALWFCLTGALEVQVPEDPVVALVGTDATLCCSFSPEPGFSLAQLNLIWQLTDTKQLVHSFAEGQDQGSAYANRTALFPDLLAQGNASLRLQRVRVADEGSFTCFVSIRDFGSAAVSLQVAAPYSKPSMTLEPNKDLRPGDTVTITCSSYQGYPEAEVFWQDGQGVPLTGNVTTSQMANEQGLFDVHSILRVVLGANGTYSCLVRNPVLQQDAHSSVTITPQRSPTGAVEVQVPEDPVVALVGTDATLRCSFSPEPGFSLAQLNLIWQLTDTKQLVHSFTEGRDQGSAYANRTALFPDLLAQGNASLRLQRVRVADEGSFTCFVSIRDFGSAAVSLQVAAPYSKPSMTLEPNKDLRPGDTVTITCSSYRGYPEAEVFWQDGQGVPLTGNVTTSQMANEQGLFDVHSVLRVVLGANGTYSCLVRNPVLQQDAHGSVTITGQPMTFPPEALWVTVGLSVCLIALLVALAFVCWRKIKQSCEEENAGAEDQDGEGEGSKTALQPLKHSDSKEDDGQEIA

Binder	binding in a display sort
B1	not found
B2	not found
B3	not found
B4	not found
B5	not found
B6	not found
B7	not found
B8	not found
B9	not found
B10	not found
B11	not found
B12	not found
B13	not found
B14	not found
B15	not found
B16	not found
B17	not found
B18	not found
B19	not found

Binder	binding in a display sort
B20	not found
B21	not found
B22	not found
B23	not found
B24	not found
B25	not found
B26	not found
B27	not found
B28	not found
B29	not found
B30	not found
B31	not found
B32	not found
B33	not found
B34	not found
B35	not found
B36	not found
B37	not found
B38	not found
